Experimental data as given in PubChem BioAssay (EPA / NIEHS).
Records with an inconclusive call do not appear. Calls of active or inactive are those of the source. How the source made its calls: active means hit-call score of the fitted dose curve at least 0.9, where 1 is the maximum; inconclusive means response in the unintended direction; inactive means score below 0.9.

Each compound was assayed against Nucleoli Translocation, AR (gene 367) (UniProt P10275) (assay: UPITT_HCI_U2OS_AR_TIF2_Nucleoli_Antagonist: University of Pittsburgh U2OS Androgen Receptor-Transcriptional Intermediary Factor 2 (AR-TIF2) Antagonism High Content Imaging Assay for Nucleoli Translocation (AID 2283997)).
How it was run: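 Measured quantity was AR-RFP fluorescence localized to nucleoli in engineered U2OS cells also bearing TIF2-GFP, acquired on automated high-content imagers. Primary testing used 20 uM compound; actives were confirmed in triplicate wells.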

Sequence of Nucleoli Translocation, AR (gene 367) (P10275 whole entry, looked up): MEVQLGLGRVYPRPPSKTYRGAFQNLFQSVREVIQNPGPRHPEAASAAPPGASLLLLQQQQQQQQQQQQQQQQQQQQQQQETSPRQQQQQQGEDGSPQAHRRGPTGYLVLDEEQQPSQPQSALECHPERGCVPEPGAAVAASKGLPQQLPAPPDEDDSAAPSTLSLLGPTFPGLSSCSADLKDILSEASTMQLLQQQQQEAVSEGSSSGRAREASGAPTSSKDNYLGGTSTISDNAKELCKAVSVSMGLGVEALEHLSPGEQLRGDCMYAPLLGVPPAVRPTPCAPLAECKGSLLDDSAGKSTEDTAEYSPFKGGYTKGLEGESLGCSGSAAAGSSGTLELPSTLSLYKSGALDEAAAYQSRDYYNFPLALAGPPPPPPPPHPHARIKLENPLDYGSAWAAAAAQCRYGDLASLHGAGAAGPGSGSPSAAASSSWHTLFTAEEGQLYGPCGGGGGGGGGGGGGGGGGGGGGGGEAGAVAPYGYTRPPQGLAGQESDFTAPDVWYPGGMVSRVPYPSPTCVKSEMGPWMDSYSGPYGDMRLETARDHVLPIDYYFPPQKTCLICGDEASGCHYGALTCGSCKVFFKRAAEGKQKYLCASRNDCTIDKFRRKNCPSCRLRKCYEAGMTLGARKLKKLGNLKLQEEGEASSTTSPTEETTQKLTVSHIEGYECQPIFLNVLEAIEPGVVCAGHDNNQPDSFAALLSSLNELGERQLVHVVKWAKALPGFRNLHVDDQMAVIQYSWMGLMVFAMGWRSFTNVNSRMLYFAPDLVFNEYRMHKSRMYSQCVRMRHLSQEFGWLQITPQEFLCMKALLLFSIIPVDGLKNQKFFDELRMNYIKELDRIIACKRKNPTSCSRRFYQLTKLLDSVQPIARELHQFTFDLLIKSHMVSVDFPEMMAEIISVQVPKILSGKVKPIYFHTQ

Row | SMILES | outcome | AC50
1 | Cc1ccc(S(=O)(=O)Oc2ccc(N=Nc3ccc(-c4ccc(N=Nc5c(O)ccc6cc(S(=O)(=O)O)cc(S(=O)(=O)O)c56)c(C)c4)cc3C)cc2)cc1 | inactive | –
2 | C[C@H]1O[C@@H](O[C@H]2[C@@H](O)C[C@H](O[C@H]3[C@@H](O)C[C@H](O[C@H]4CC[C@@]5(C)[C@H](CC[C@@H]6[C@@H]5C[C@@H](O)[C@]5(C)[C@@H](C7=CC(=O)OC7)CC[C@]65O)C4)O[C@@H]3C)O[C@@H]2C)C[C@H](O)[C@@H]1O | inactive | –
3 | OCc1cccc(Oc2ccccc2)c1 | inactive | –
4 | CC1CCC(C(C)C)C(O)C1 (configuration not stated) | inactive | –
5 | CCCCCCCCSCCO | – | 59 µM (active)
6 | CC(=O)O[C@@H]1CC2CCC1(C)C2(C)C (some centres not stated) | inactive | –
7 | CC(=O)C1(C)CC2=C(CCCC2(C)C)CC1C (configuration not stated) | inactive | –
8 | CCOC(=O)[C@@H](C)Oc1ccc(Oc2nc3ccc(Cl)cc3o2)cc1 | inactive | –
9 | Nc1ccc(N)c2c1C(=O)c1ccccc1C2=O | inactive | –
10 | CCc1ccc(O)cc1 | inactive | –
11 | CCCCCCCCC=CCCCCCCCC1=NCCN1CCO | – | 93 µM (active)
12 | BrCc1cccc(Oc2ccccc2)c1 | inactive | –
13 | CC(C=O)Cc1ccc(C(C)(C)C)cc1 (configuration not stated) | inactive | –
14 | CC(C)CCCCCCc1ccc(OCCOCCO)cc1 | inactive | –
15 | CCc1cc(Cc2cc(CC)cc(C(C)(C)C)c2O)c(O)c(C(C)(C)C)c1 | – | 62.2 µM (active)
16 | CCCCC1CCC(O)CC1 (configuration not stated) | inactive | –
17 | CC(=O)O[C@H]1C[C@@H]2CC[C@@]1(C)C2(C)C | inactive | –

Each compound was assayed against Nucleoli Translocation, AR (gene 367) (UniProt P10275) (assay: UPITT_HCI_U2OS_AR_TIF2_Nucleoli_Agonist: University of Pittsburgh U2OS Androgen Receptor-Transcriptional Intermediary Factor 2 (AR-TIF2) Agonism High Content Imaging Assay for Nucleoli Translocation (AID 2283998)).
How it was run: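 U2OS cells expressing RFP-tagged human AR and GFP-tagged TIF2; red fluorescence in nucleoli quantified by high-content imaging. Primary screen at 20 uM final (0.2% DMSO); concentration-response 0.195–50 uM (0.5% DMSO), fitted upward versus DMSO.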

Row | SMILES | outcome | AC50
18 | Cc1ccc(S(=O)(=O)Oc2ccc(N=Nc3ccc(-c4ccc(N=Nc5c(O)ccc6cc(S(=O)(=O)O)cc(S(=O)(=O)O)c56)c(C)c4)cc3C)cc2)cc1 | inactive | –
19 | CCCCCCCCSCCO | inactive | –
20 | CC(=O)C1(C)CC2=C(CCCC2(C)C)CC1C (configuration not stated) | inactive | –
21 | CCOC(=O)[C@@H](C)Oc1ccc(Oc2nc3ccc(Cl)cc3o2)cc1 | inactive | –
22 | Nc1ccc(N)c2c1C(=O)c1ccccc1C2=O | inactive | –
23 | CCCCCCCCCCCCCC(=O)OCC(O)CO (configuration not stated) | inactive | –
24 | CCCCCCCCC=CCCCCCCCC1=NCCN1CCO | – | 13.3 µM (active)
25 | BrCc1cccc(Oc2ccccc2)c1 | inactive | –
26 | CC(C=O)Cc1ccc(C(C)(C)C)cc1 (configuration not stated) | inactive | –
27 | CCc1cc(Cc2cc(CC)cc(C(C)(C)C)c2O)c(O)c(C(C)(C)C)c1 | – | 77.1 µM (active)
